# Reference: the supplement of paper PMC10338343
# ± gives the standard deviation.
# Tested on: EfPiwi piRISC loaded with L1MC piRNA (26 nt)
# Test: pre-steady-state target cleavage rate (min^-1); auxiliary factor: none (no Gtsf1); guide: L1MC piRNA 5'p-UAACUAAAUACUAUGCAAGCUGUAGG; MIWI and MILI are mouse PIWI proteins and EfPiwi is from a freshwater sponge; tags in brackets are library labels; higher = faster piRNA-guided slicing of the target
# Experimental: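 Cleave-'n-Seq: a library of target RNAs (target site in constant flanks) at […] was incubated with 1 nM active freshwater sponge Ephydatia fluviatilis Piwi piRISC (synthetic 5'-monophosphorylated piRNA guide) with or without 500 nM EmGtsf1 at 33 °C for 1 min to 16 h. Uncleaved targets were sequenced and the pooled three trials fitted to a burst-and-steady-state model to give the pre-steady-state cleavage rate (min^-1). Sequence is the target site only. Fits with R² ≤ 0 are excluded.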
row,Sequence,pre-steady-state target cleavage rate
1,UCCUGGUGACAGCUUGCAUAGUAUUUAGUUA,0.0577 ± 0.023
2,UCCUGGAUGUCGAUGCAGUAGUAUUUAGUUA,< 0.0001
3,UCCUGGAUGUCGAACGAGUAGUAUUUAGUUA,< 0.0001
4,UCCUGGAUGAGCUUGCAUAGAUUUUAGUAA,< 0.0001
5,UCCUGGAUGUCGAACGUAUGUAUUUAUUA,< 0.0001
6,UCCUGGAUGUCGAAGGAUAGUAUUAAGUUA,< 0.0001
7,UCCUGCUAGAGCUUGCAUAGUAUUUAGAAA,< 0.0001
8,UCCUGGAUGUGCUUGCGUAGUAUUUAGUUA,0.00427 ± 0.0042
9,UCCUGGAUGAGCUUGCAUAGUUUUUAGAUA,< 0.0001
10,UCCUGGAUGUCGAACGAAAGUUUUUAGUUA,< 0.0001
11,UCCUGGUUCUGCUUGCAUAGUAUUUAGUUA,0.00563 ± 0.0047
12,UCCUGGAUGUCGAAGCAUAGUAUUUUGAUA,< 0.0001
13,UCCUGGAUGUCCUUGCAUAGUUUUUAGUAA,< 0.0001
14,UCCUGGAUGUCGAACGUAUGAUUUAGUUA,< 0.0001
15,UCCUCCUACAGCUUCGUUAGUAUUUAGAAA,< 0.0001
16,UCCUGGAUGUCCAUGCAUAGUAUUUAGAUA,< 0.0001
17,UCCUCCUACACCUUCCAUAGUAUUUAGUUA,< 0.0001
18,UCCUCCUACACGAUGCAUAGUAUUUACAAA,< 0.0001
19,UCCUGGUACAGCUUGCAUAGUAUAUACUUA,< 0.0001
20,UCCUGGAUGUCGAAGCAUAGUAUUUACUAA,< 0.0001

row,Sequence,pre-steady-state target cleavage rate
1,UCCUCCUACAGCUUGCAUAGUAUUGUAGUUA,< 0.0001
2,UCCUGGAUGUGCAUGCAUAGUAUUUACUUA,< 0.0001
3,UCCUGGAUGUCGAACGUUAGUCAUUUAGUUA,< 0.0001
4,UCCUGGAUGUCCUUGCAUAGUAUUUCAGUUA,< 0.0001
5,UCCUGGAUGUCGAAGCUAUAGUAUUUAGUUA,< 0.0001
6,UCCUGGAUGUCGAACGAAGUAUUUAGUUA,< 0.0001
7,UCCUGGAUCAGCUUGCAUAGUAUCUUAGUUA,0.0132 ± 0.0071
8,UCCUCCUACAGCUUCCAUAGUAUAUAGUUA,< 0.0001
9,UCCUGGAUGUCGAACGUAUCUAUUUAUUUA,< 0.0001
10,UCCUGGAUGUCGAAGGAUAGUAUUUUGUUA,< 0.0001
11,UCCUGGAUCAGCUUGCAUUGUAUAUAGUUA,< 0.0001
12,UCCUGGAUGUCGAAGCAUACUAAUUAGUUA,< 0.0001
13,UCCUGGAUGUCGAACGUUAGAAUUUUGUUA,< 0.0001
14,UCCUGGAUGUGCUUGCAUACAUUUUAGUAA,< 0.0001
15,UCCUGGAACAGCUUGCAUAGUAUUAUGAAA,< 0.0001
16,UCCUGGAUGUCCUUGCAUACUAUUUAGAUA,< 0.0001
17,UCCUGGAUGUCGAAGGAUAGUAUUUAGUUA,< 0.0001
18,UCCUGGAUGUCGAUGCAUUGAAUUUAGUUA,< 0.0001
19,UCCUGGAUGUGCUUGCAAAGUAUUUUGUUA,< 0.0001
20,UCCUGGAUGUCGAAGCAUAGAUAUUUAGUUA,< 0.0001
